{
  "source": "the antibiotic and cytotoxicity screens of Wong et al. (2023)",
  "note": "The whole screen tested about 39,000 compounds, of which about 3,300 (8.5%) were called active. For the sample, actives were picked, then their nearest neighbours and some compounds at random.",
  "data": [
    {"tested_on": "HepG2", "assay": "cytotoxicity call (relative viability < 0.9)", "conditions": "10 µM", "values": [
      {"smiles": "O=C(C[C@@H]1CC[C@H]2[C@@H](COC[C@@H](O)CN2S(=O)(=O)c2ccccc2F)O1)NCc1ccccc1Cl", "cytotoxicity call": "inactive"},
      {"smiles": "C[C@@H]1CCCCO[C@H](CN(C)C(=O)Nc2ccccc2)[C@@H](C)CN([C@@H](C)CO)C(=O)c2cc(NS(=O)(=O)c3ccc(Cl)cc3)ccc2O1", "cytotoxicity call": "active"},
      {"smiles": "O=C(C[C@@H]1C[C@H]2c3cc(NC(=O)C4CCOCC4)ccc3O[C@H]2[C@@H](CO)O1)NCc1ccc2c(c1)OCO2", "cytotoxicity call": "inactive"},
      {"smiles": "C[C@H](CO)N1C[C@H](C)[C@@H](CN(C)Cc2cccc3c2OCCCO3)OCc2ccccc2-c2c(n(C)c3ccccc23)C1=O", "cytotoxicity call": "inactive"},
      {"smiles": "C=CC[C@@H](CC(=O)N[C@H](CO)Cc1ccccc1)C(=O)N[C@H](C)COC(=O)[C@H](CC=C)CC(=O)OC(C)(C)C", "cytotoxicity call": "inactive"},
      {"smiles": "C[C@H](CO)N1C[C@H](C)[C@@H](CN(C)C(=O)Nc2ccc(C(F)(F)F)cc2)Oc2c(NC(=O)Nc3cccc4ccccc34)cccc2C1=O", "cytotoxicity call": "active"},
      {"smiles": "O=C(O)C[C@@H]1C=C[C@H](NC(=O)c2ccncc2)[C@@H](CO)O1", "cytotoxicity call": "inactive"},
      {"smiles": "Cc1noc(C)c1NC(=O)N(C)C[C@@H]1Oc2ccc(NS(=O)(=O)c3ccccc3)cc2CC(=O)N([C@H](C)CO)C[C@@H]1C", "cytotoxicity call": "inactive"},
      {"smiles": "C[C@@H]1CN([C@H](C)CO)S(=O)(=O)c2ccc(-c3ccc(F)cc3)cc2O[C@@H]1CN(C)C(=O)C1CCOCC1", "cytotoxicity call": "inactive"},
      {"smiles": "Cc1noc(C)c1NC(=O)Nc1cccc2c1O[C@H](CN(C)S(=O)(=O)c1cn(C)cn1)[C@@H](C)CN([C@H](C)CO)C2=O", "cytotoxicity call": "inactive"},
      {"smiles": "C[C@@H]1CN([C@H](C)CO)C(=O)c2cc(NC(=O)Nc3ccccc3)ccc2O[C@@H](C)CCCCO[C@H]1CN(C)C(=O)NC1CCCCC1", "cytotoxicity call": "active"},
      {"smiles": "COc1ccc(S(=O)(=O)Nc2ccc3c(c2)C(=O)N([C@H](C)CO)C[C@@H](C)[C@H](CN(C)C(=O)Nc2cccc4ccccc24)OCCCC[C@@H](C)O3)cc1", "cytotoxicity call": "inactive"},
      {"smiles": "C(=N\\c1cc(-c2ccccc2)nn1-c1ccccc1)/c1ccccc1", "cytotoxicity call": "inactive"},
      {"smiles": "C[C@H](CO)N1C[C@H](C)[C@H](CN(C)Cc2ccc(C(F)(F)F)cc2)Oc2ccc(NC(=O)Nc3ccc4c(c3)OCO4)cc2CC1=O", "cytotoxicity call": "inactive"},
      {"smiles": "COc1ccc(-c2cc(=O)c3c(OC)c(OC)c(OC)c(OC)c3o2)cc1", "cytotoxicity call": "inactive"},
      {"smiles": "CC(C)NC(=O)Nc1ccc2c(c1)C(=O)N([C@@H](C)CO)C[C@@H](C)[C@H](CN(C)C(=O)Nc1ccc(C(F)(F)F)cc1)OCCCC[C@@H](C)O2", "cytotoxicity call": "active"},
      {"smiles": "Cc1ccc(S(=O)(=O)Nc2cccc3c2O[C@H](CN(C)C(=O)Nc2ccc(C(F)(F)F)cc2)[C@@H](C)CN([C@@H](C)CO)C3=O)cc1", "cytotoxicity call": "inactive"},
      {"smiles": "C[C@@H]1NC(=O)[C@@H](N)CNC(=O)[C@H]([C@H]2CCN=C(N)N2)NC(=O)/C(=C\\NC(N)=O)NC(=O)[C@H](CNC(=O)C[C@@H](N)CCCN)NC1=O", "cytotoxicity call": "inactive"},
      {"smiles": "C[C@@H]1CN([C@H](C)CO)C(=O)c2cc(NC(=O)Nc3ccc(C(F)(F)F)cc3)ccc2O[C@@H](C)CCCCO[C@@H]1CN(C)S(=O)(=O)c1cn(C)cn1", "cytotoxicity call": "inactive"},
      {"smiles": "C[C@@H]1CN([C@@H](C)CO)C(=O)Cc2cc(NS(=O)(=O)c3ccc(F)cc3)ccc2O[C@H]1CN(C)Cc1ccc(Oc2ccccc2)cc1", "cytotoxicity call": "inactive"},
      {"smiles": "COc1c2ccoc2nc2c(OC)c(OCC(O)C(C)(C)O)ccc12", "note": "(centres undefined)", "cytotoxicity call": "active"},
      {"smiles": "COc1cc(C(=O)NC2CCN(C)CC2)ccc1Nc1ncc2c(n1)N(C1CCC(O)CC1)CCC(=O)N2C", "note": "(centres undefined)", "cytotoxicity call": "inactive"},
      {"smiles": "C[C@H]1CN([C@@H](C)CO)C(=O)c2cc(NC(=O)NC3CCCCC3)ccc2O[C@H]1CN(C)C(=O)Nc1ccc(C(F)(F)F)cc1", "cytotoxicity call": "inactive"},
      {"smiles": "C[C@H]1CN([C@@H](C)CO)C(=O)c2cc(NC(=O)Nc3ccc(F)cc3)ccc2O[C@@H]1CN(C)CC1CCCCC1", "cytotoxicity call": "active"},
      {"smiles": "CCNC(=O)C[C@H]1CC[C@H]2[C@@H](COC[C@@H](O)CN2C(=O)Nc2c(C)noc2C)O1", "cytotoxicity call": "inactive"},
      {"smiles": "Cc1cc(O)cc(C)c1Cl", "note": "[listing 1 of 2 here]", "cytotoxicity call": "inactive"},
      {"smiles": "C[C@@H]1CN([C@@H](C)CO)C(=O)c2cc(C#Cc3ccc(F)cc3)cnc2O[C@@H]1CN(C)CC1CCOCC1", "cytotoxicity call": "inactive"},
      {"smiles": "COCC(=O)N1C[C@@H](C)[C@H](OC)CN(C)C(=O)c2ccc(NC(=O)c3ccc(F)cc3)cc2OC[C@H]1C", "cytotoxicity call": "inactive"},
      {"smiles": "COCC(=O)Nc1ccc2c(c1)C(=O)N(C)[C@@H]1CC[C@H](CC(=O)NC3Cc4ccccc4C3)O[C@H]1CO2", "cytotoxicity call": "inactive"},
      {"smiles": "O=C(N[C@@H](c1ccccc1)c1ccc2ccccc2n1)C1CCN(Cc2ccc(Oc3ccccc3)cc2)CC1", "cytotoxicity call": "inactive"},
      {"smiles": "C[C@H]1CCCCO[C@H](CN(C)Cc2ccc3c(c2)OCO3)[C@@H](C)CN([C@@H](C)CO)C(=O)c2cc(NC(=O)C3CCCCC3)ccc2O1", "cytotoxicity call": "inactive"},
      {"smiles": "CC(C)(C)CC(C)(C)c1cc(Cc2cc(C(C)(C)CC(C)(C)C)cc(-n3nc4ccccc4n3)c2O)c(O)c(-n2nc3ccccc3n2)c1", "note": "[listing 2 of 2 here]", "cytotoxicity call": "inactive"},
      {"smiles": "O=C(N[C@H](c1ccc(F)cc1)c1ccc2ccccc2n1)C1CCN(CCOc2ccc(Cl)cc2Cl)CC1", "cytotoxicity call": "inactive"},
      {"smiles": "COc1ccc(S(=O)(=O)Nc2ccc3c(c2)C(=O)N([C@@H](C)CO)C[C@H](C)[C@H](CN(C)C(=O)Nc2cccc4ccccc24)OCCCC[C@@H](C)O3)cc1", "cytotoxicity call": "inactive"},
      {"smiles": "C[C@@H]1CCCCO[C@@H](CN(C)Cc2ccc(C(=O)O)cc2)[C@@H](C)CN([C@H](C)CO)C(=O)c2cc(NC(=O)Nc3cccc4ccccc34)ccc2O1", "cytotoxicity call": "inactive"},
      {"smiles": "C[C@@H]1CN([C@@H](C)CO)C(=O)Cc2cc(NC(=O)Nc3cccc4ccccc34)ccc2O[C@H]1CN(C)Cc1ccc2c(c1)OCO2", "cytotoxicity call": "active"},
      {"smiles": "C[C@@H]1CN([C@H](C)CO)C(=O)Cc2cc(NC(=O)Cc3cn(C)c4ccccc34)ccc2O[C@@H]1CN(C)Cc1ccc(Cl)c(Cl)c1", "cytotoxicity call": "active"},
      {"smiles": "CC(C)(C)CC(C)(C)c1cc(Cc2cc(C(C)(C)CC(C)(C)C)cc(-n3nc4ccccc4n3)c2O)c(O)c(-n2nc3ccccc3n2)c1", "note": "[listing 1 of 2 here]", "cytotoxicity call": "inactive"},
      {"smiles": "C[C@@H]1CN([C@H](C)CO)C(=O)Cc2cc(NC(=O)Nc3ccc(C(F)(F)F)cc3)ccc2O[C@@H]1CN(C)Cc1ccccc1", "cytotoxicity call": "active"},
      {"smiles": "C[C@@H]1CCCCO[C@@H](CN(C)Cc2ccc(Cl)c(Cl)c2)[C@@H](C)CN([C@@H](C)CO)C(=O)c2cc(NC(=O)Cc3ccccc3)ccc2O1", "cytotoxicity call": "inactive"},
      {"smiles": "C[C@H](CO)N1C[C@H](C)[C@@H](CN(C)Cc2ccncc2)Oc2ccc(NC(=O)Nc3ccc(C(F)(F)F)cc3)cc2CC1=O", "cytotoxicity call": "active"},
      {"smiles": "COc1ccccc1-c1ccc2n(c1=O)C[C@H]1[C@H](CO)[C@@H](C(=O)NCC3CC3)N(S(C)(=O)=O)[C@@H]21", "cytotoxicity call": "inactive"},
      {"smiles": "C[C@@H]1CN([C@H](C)CO)C(=O)c2cccc(NS(=O)(=O)c3ccc(F)cc3)c2O[C@@H]1CN(C)Cc1ccc(Cl)c(Cl)c1", "cytotoxicity call": "inactive"},
      {"smiles": "C[C@@H]1CN([C@@H](C)CO)C(=O)c2cc(NC(=O)Nc3ccc(C(F)(F)F)cc3)ccc2O[C@@H]1CN(C)Cc1ccc(Oc2ccccc2)cc1", "cytotoxicity call": "active"},
      {"smiles": "Cc1ccc(S(=O)(=O)N(C)C[C@H]2Oc3ccc(NS(=O)(=O)c4ccccc4)cc3CC(=O)N([C@H](C)CO)C[C@@H]2C)cc1", "cytotoxicity call": "inactive"},
      {"smiles": "Cc1noc(C)c1S(=O)(=O)Nc1ccc2c(c1)C(=O)N([C@@H](C)CO)C[C@@H](C)[C@@H](CN(C)C(=O)Nc1ccccc1)OCCCC[C@@H](C)O2", "cytotoxicity call": "inactive"},
      {"smiles": "CCCNC(=O)Nc1ccc2c(c1)C(=O)N(C)C[C@@H](OC)[C@@H](C)CN(Cc1ccc(-c3ccccn3)cc1)[C@H](C)CO2", "cytotoxicity call": "inactive"},
      {"smiles": "COc1ccc(S(=O)(=O)N(C)C[C@@H]2Oc3ncc(C#CCN(C)C)cc3C(=O)N([C@H](C)CO)C[C@@H]2C)cc1", "cytotoxicity call": "inactive"},
      {"smiles": "CC(C)(C)[S@@+]([O-])N1Cc2cc(C(=O)NCc3ccc4c(c3)OCO4)nc(-c3ccc(-c4ccccc4)cc3)c2[C@H]1CCO", "cytotoxicity call": "inactive"},
      {"smiles": "COc1ccc(NC(=O)Nc2ccc3c(c2)C(=O)N([C@H](C)CO)C[C@H](C)[C@@H](CN(C)C(=O)Cc2ccccc2)OCCCC[C@@H](C)O3)cc1", "cytotoxicity call": "inactive"},
      {"smiles": "COc1ccc(C[C@H]2c3cc(OC)c(OC)cc3CC[N@+]2(C)CCC(=O)OCCCCCOC(=O)CC[N@+]2(C)CCc3cc(OC)c(OC)cc3[C@@H]2Cc2ccc(OC)c(OC)c2)cc1OC", "cytotoxicity call": "inactive"},
      {"smiles": "C[C@H](CO)N1C[C@H](C)[C@@H](CN(C)C(=O)NC2CCCCC2)OCCCC[C@H](C)Oc2ccc(NC(=O)Cc3ccccc3)cc2C1=O", "cytotoxicity call": "inactive"},
      {"smiles": "CO[C@@H]1CN(C)C(=O)c2cc(NC(=O)NC(C)C)ccc2OC[C@@H](C)N(Cc2ccc(-c3ccccn3)cc2)C[C@H]1C", "cytotoxicity call": "inactive"},
      {"smiles": "C[C@@H]1CCCCO[C@H](CN(C)Cc2ccc(C(=O)O)cc2)[C@H](C)CN([C@@H](C)CO)C(=O)c2cc(NS(=O)(=O)c3ccc(Cl)cc3)ccc2O1", "cytotoxicity call": "inactive"},
      {"smiles": "CO[C@H](C(=O)N(C)C[C@H]1OCc2ccccc2-c2c(n(C)c3ccccc23)C(=O)N([C@@H](C)CO)C[C@@H]1C)c1ccccc1", "cytotoxicity call": "inactive"},
      {"smiles": "O=C(C[C@H]1C[C@@H]2c3cc(NC(=O)Nc4ccc(C(F)(F)F)cc4)ccc3O[C@@H]2[C@H](CO)O1)NCc1ccc(Cl)cc1", "cytotoxicity call": "inactive"},
      {"smiles": "C[C@H]1CN([C@@H](C)CO)C(=O)c2cccc(NS(C)(=O)=O)c2O[C@H]1CN(C)S(=O)(=O)c1ccc(Cl)cc1", "cytotoxicity call": "inactive"},
      {"smiles": "C[C@@H]1CN([C@H](C)CO)C(=O)c2cc(NC(=O)Cn3cnnn3)ccc2O[C@@H]1CN(C)S(=O)(=O)c1cn(C)cn1", "cytotoxicity call": "inactive"},
      {"smiles": "COc1ccc(NC(=O)Nc2ccc3c(c2)C(=O)N([C@H](C)CO)C[C@H](C)[C@@H](CN(C)S(=O)(=O)c2ccc(F)cc2)OCCCC[C@@H](C)O3)cc1", "cytotoxicity call": "inactive"},
      {"smiles": "C[C@@H]1CCCCO[C@H](CN(C)Cc2ccc(C(F)(F)F)cc2)[C@H](C)CN([C@@H](C)CO)C(=O)c2cc(NS(=O)(=O)c3cccs3)ccc2O1", "cytotoxicity call": "active"},
      {"smiles": "Cc1noc(C)c1S(=O)(=O)Nc1ccc2c(c1)C(=O)N([C@H](C)CO)C[C@H](C)[C@@H](CN(C)Cc1ccc(C(=O)O)cc1)O2", "cytotoxicity call": "inactive"},
      {"smiles": "C[C@@H]1CCCCO[C@@H](CN(C)CC2CCCCC2)[C@H](C)CN([C@H](C)CO)C(=O)c2cc(NC(=O)Nc3cccc4ccccc34)ccc2O1", "cytotoxicity call": "active"},
      {"smiles": "C[C@@H]1CN([C@@H](C)CO)C(=O)c2cc(NC(=O)c3ccccc3)ccc2O[C@@H](C)CCCCO[C@@H]1CN(C)CC1CCCCC1", "cytotoxicity call": "inactive"},
      {"smiles": "COc1ccc(NC(=O)Nc2ccc3c(c2)C(=O)N([C@H](C)CO)C[C@@H](C)[C@H](CN(C)Cc2ccc(Cl)c(Cl)c2)O3)cc1", "cytotoxicity call": "inactive"},
      {"smiles": "COCC(=O)N(C)C[C@H]1Oc2cc(C#Cc3ccccc3)ccc2S(=O)(=O)N([C@@H](C)CO)C[C@@H]1C", "cytotoxicity call": "inactive"},
      {"smiles": "C[C@@H]1CCCCO[C@H](CN(C)Cc2ccc(C(F)(F)F)cc2)[C@H](C)CN([C@H](C)CO)C(=O)c2cc(N(C)C)ccc2O1", "cytotoxicity call": "active"},
      {"smiles": "COc1ccc(S(=O)(=O)Nc2ccc3c(c2)C(=O)N([C@H](C)CO)C[C@@H](C)[C@@H](CN(C)C(=O)C2CCCCC2)OCCCC[C@H](C)O3)cc1", "cytotoxicity call": "inactive"},
      {"smiles": "C[C@H]1CN([C@@H](C)CO)C(=O)c2cc(NC(=O)CCN3CCOCC3)ccc2O[C@@H]1CN(C)S(=O)(=O)c1cn(C)cn1", "cytotoxicity call": "inactive"},
      {"smiles": "COc1ccc(C(=O)Nc2ccc3c(c2)C(=O)N(C)[C@@H]2CC[C@H](CC(=O)NCC4CC4)O[C@@H]2CO3)cc1", "cytotoxicity call": "active"},
      {"smiles": "Cc1cc(O)cc(C)c1Cl", "note": "[listing 2 of 2 here]", "cytotoxicity call": "active"},
      {"smiles": "N[C@H](CO)COCc1ccccc1", "cytotoxicity call": "inactive"},
      {"smiles": "C[C@H]1CN([C@@H](C)CO)C(=O)Cc2cc(NC(=O)Nc3cccc(C(F)(F)F)c3)ccc2O[C@H]1CN(C)S(=O)(=O)c1ccc(Cl)cc1", "cytotoxicity call": "active"},
      {"smiles": "Cc1ccc(S(=O)(=O)N(C)C[C@@H]2OCCCC[C@H](C)Oc3ccc(NS(=O)(=O)c4ccc(Cl)cc4)cc3C(=O)N([C@@H](C)CO)C[C@@H]2C)cc1", "cytotoxicity call": "active"},
      {"smiles": "Cc1ccc(S(=O)(=O)N(C)C[C@@H]2OCCCC[C@@H](C)Oc3ccc(NC(=O)Cc4ccccc4)cc3C(=O)N([C@@H](C)CO)C[C@@H]2C)cc1", "cytotoxicity call": "inactive"}
    ]}
  ]
}
